This passage reports outcome results from PubChem BioAssay (EPA / NIEHS).

Calls of active or inactive are those of the source. The calls were made as follows: active = hit-call score of the fitted dose curve at least 0.9, where 1 is the maximum; inactive = score below 0.9.

Read-out in this test: Interleukin-1 alpha (IL1a), IL1A (gene 3552)
Description: BSK_BF4T_IL1a: BioMAP Diversity Plus: BF4T Assay for Interleukin-1 alpha (IL1a) Biomarker Activity (AID 2284264). The conditions noted are these: primary human bronchial epithelial cells with fibroblasts. On the procedure: BSK_BF4T is a cell-based, multiplexed-readout assay that uses bronchial epithelial cells and dermal fibroblasts, a human vascular primary cell, with measurements taken at 24 hours after chemical dosing in a microplate: 96-well plate.BSK_BF4T_IL1a is an assay component measured in the BSK_BF4T assay. It measures IL-1a antibody related to regulation of gene expression using ELISA technology.Data from the assay component BSK_BF4T_IL1a was analyzed at the endpoint, BSK_BF4T_IL1a, in the positive analysis fitting direction relative to DMSO as the negative control and baseline of activity. Using a type of binding reporter, gain or loss-of-signal activity can be used to understand protein changes. To generalize the intended target to other relatable targets, this assay endpoint is annotated to the 'cytokine' intended target family, where the subfamily is 'interleukins'.
The levels of cell surface (or secreted, indicated by the prefix "s") biomarker endpoints were measured by ELISA. Overt cytotoxicity to cells in confluent adherent cultures (all systems other than the BT system) was assessed by measuring total protein levels using sulforhodamine B (SRB) staining in parallel cultures at the time of biomarker measurements, indicated as SRB endpoints. For proliferation assays for adherent cell types, individual cell types are cultured at sub-confluence and relative cell numbers quantified by SRB staining at time points optimized for each system (48 h: 3C and CASM3C systems; 72 h: BT and HDF3CGF systems; 96 h: SAg system). SRB was performed by staining cells with 0.1% SRB after fixation with 10% TCA and reading wells at 560 nm.Viability and proliferation of PBMC (T cells) was quantified by Alamar Blue reduction for the SAg and BT systems. For PBMC viability (referred to as PBMC Cytotoxicity within the assay endpoint names), cells were plated (75,000/well in a 96-well plate) and then chemical samples added for 1 h before addition of activators, SEB and TSST-1 (20 ng/mL final concentration each). Cells were incubated for 90 h. Then, Alamar Blue (20 uL/well) (Invitrogen, Cat DAL1100) was added for 6 h, and the plates were read with a fluorescence microplate reader at 546/580 nm (excitation/emission). For PBMC proliferation, cells were plated and activated as above but incubated for only 16 h prior to addition of Alamar Blue. Plates were read after 6 h.
With `O=C(O)C=CC(F)(C(F)(F)F)C(F)(F)F`, the result was inactive.
On to `O=C(O)C(F)(F)C(F)(F)C(=O)O`, for which the result was inactive.
The result for `CC(O)C(F)(F)C(F)(F)F` (centres undefined) reads “inactive”; that for `O=S(=O)(F)C(F)(F)C(F)(F)C(F)(F)C(F)(F)C(F)(F)C(F)(F)C(F)(F)C(F)(F)F`, “inactive”; that for `OCC(F)(F)OC(F)(F)C(F)(F)OC(F)(F)C(F)(F)OC(F)(F)F`, “inactive”.
The result for `NC(=O)C(F)(F)C(F)(F)F` reads “inactive”.
The result for `O=C(O)C(F)(F)OC(F)(F)C(F)(F)OC(F)(F)C(=O)O` reads “inactive”.
Consider `O=C(O)C(F)(F)OC(F)(F)C(F)(F)OC(F)(F)F`, for which the outcome was inactive.
The result for `O=C(O)C(F)(OC(F)(F)C(F)(F)C(F)(F)F)C(F)(F)F` (centres undefined) reads “inactive”; that for `COC(=O)C(F)(F)C(F)(F)OC(F)(C(F)(F)F)C(F)(F)OC(F)=C(F)F` (centres undefined), “inactive”; that for `FC(F)(F)C(F)(C(F)(F)F)C(F)(F)C(F)(F)CC1CO1` (centres undefined), “inactive”.
In the case of `OCC(F)(F)OC(F)(F)C(F)(F)OC(F)(F)C(F)(F)OC(F)(F)CO`, the outcome was inactive.
With `C=CC(=O)OCC(F)(F)C(F)F`, the outcome was inactive.
The result for `OCC(F)(F)OC(F)(F)C(F)(F)OC(F)(F)CO` reads “inactive”.
